# Source: PubChem (National Center for Advancing Translational Sciences (NCATS))
# This is a sample that favours compounds with a hit; in the whole collection about 11% have one here.
# G9a inh: blocks human histone lysine methyltransferase G9a; AID 504332; actives 8.8% (n = 350,000); G9a H3K9 monomethylation, AlphaScreen, 2 h; Q96KQ7; Potency, µM (titrated, usually from 102 µM), for inactives: at the highest dose activity, negative = inhibition, hits mostly inhibitors; also: % is scaled to controls: 0 for no effect and ±100 for the full control effect; nearly all actives have a fitted effect of over 75% in size
#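 Signal arises when biotinylated H3K9 peptide, once monomethylated, bridges streptavidin donor and antibody-captured acceptor beads. Enzyme at 20 nM was preincubated 15 min with test compounds; peptide 500 nM and SAM 20 uM then reacted for 2 h.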
# L3MBTL1 inh: inhibitors of human L3MBTL1. Q9Y468. AlphaScreen L3MBTL1–H3K9me1 peptide binding. Potency, µM (series often up to 57.1 µM), without a hit: at the highest dose activity, negative = inhibition, usual class: inhibitors. actives 0.66% (n = 230,000). AID 485360; also: % is scaled to controls: 0 for no effect and ±100 for the full control effect; nearly all actives have a fitted effect of over 60% in size
#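 L3MBTL1 (50 nM) pre-complexed 30 min with biotinylated H3(1-15)K9me1 peptide (75 nM), then compounds added for 30 min at room temperature; AlphaScreen streptavidin donor/nickel chelate acceptor beads (10 ug/mL final) read after 30 min dark incubation.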
# BAZ2B block: inhibitors of human BAZ2B bromodomain | AlphaScreen BAZ2B-H3K14Ac peptide displacement | Q9UIF8 | Potency, µM (highest dose often 114 µM), for the others: at the highest dose activity change, negative = inhibition, usual class: inhibitors | AID 504333 | actives 4.4% (n = 360,000); also: % is scaled to controls: 0 for no effect and ±100 for the full control effect; nearly all actives have a fitted effect of over 60% in size
#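 AlphaScreen displacement of biotin-H3(5-23)K14Ac peptide (50 nM final) from BAZ2B (50 nM final) in PBS pH 7.4, 0.01% Tween-20; complex preformed 30 min RT, then compounds (top 110 uM) 30 min RT, beads 20 min dark.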
# JMJD2A Tudor inh: inhibitors of human JMJD2A Tudor domain | Potency, µM (series often up to 114 µM), without a hit: at the top dose activity change, negative = inhibition, usual class: inhibitors | AID 504339 | actives 4.4% (n = 390,000) | AlphaScreen JMJD2A-Tudor / H3K4me3 peptide binding | O75164; also: % is scaled to controls: 0 for no effect and ±100 for the full control effect; nearly all actives have a fitted effect of over 50% in size
# HP1b binding inh: inhibitors of HP1-beta chromodomain binding to methylated histone tails; P83916; AlphaScreen HP1-beta / biotin-H3K9me3 peptide binding; Potency, µM (titrated, usually from 114 µM), without a hit: at the highest dose activity change, negative = inhibition, most hits filed as inhibitors; actives 0.56% (n = 390,000); AID 540317; also: nearly all actives have a fitted effect of over 70% in size
#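 Compound inhibition of the preformed complex between 50 nM HP1-beta and 50 nM biotinylated H3K9me3 peptide was read by AlphaScreen. Buffer was PBS pH 7.4 with 0.01% Tween-20. Incubations ran 30 min at room temperature, with 10 ug/mL donor/acceptor beads.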
# Starred values were filed as active, the others as inactive; ? = inconclusive; . = no result shown; ! = not confirmed by another sample; [ ] = remark or other dose. Calls follow the shape of the dose curve; as a rule, active = well fitted inhibition curve with a large enough effect; inconclusive = small, poorly fitted or top-dose-only effect; inactive = no such curve, though single readings can be large or run the other way. Potency is read from the fitted curve at half-maximal effect.
SMILES,G9a inh,L3MBTL1 inh,BAZ2B block,JMJD2A Tudor inh,HP1b binding inh
CCCn1c(C(C)C)n[nH]c1=S,35µM*,.,3%,?,31%
COP(=O)(OC)C(Nc1ccccc1)c1ccccc1 (stereo unspecified),-21%,-10%,0%,-15%,44%
Cc1cccc(-n2c(O)c(/C=N/NC(=O)c3ccncc3)c(=O)[nH]c2=O)c1,37%[12.7 µM],-12%,?,79µM*,35%
CC1(O)C[C@]2(C)N(O)C3CCCC[C@@H]3N2O1 (stereo partly specified),?,-6%,6%,-7%,21%
O=C1C2CCCN2C(c2cccnc2)N1c1nccs1 (stereo unspecified),13µM*,4%,-35%,?,18%
Cc1ccc(Cn2cccc(C(=O)Nc3ccc4c(c3)OCCO4)c2=O)cc1,-21%[59 µM],.,-12%,-20%,16%
COc1ccc(CC(=O)N(CCN(C)C)CC2CCCN(Cc3ccccc3F)C2)cc1 (stereo unspecified),.,25%,20%,-16%,28%
O=C(N/N=C/c1c(O)n(C2CC2)c(=S)[nH]c1=O)c1ccccc1O,25%[59 µM],-16%,45µM*,40µM*,17%
COc1cc(/C=C/[N+](=O)[O-])ccc1OC(=O)c1cccnc1,3.5µM*,-8%,-32%,-23%,16%
CCCCC(=O)N/N=C/c1c(O)n(CCc2ccc(OC)c(OC)c2)c(=O)[nH]c1=O,?,-4%,50µM*,0%,28%
CN(C)c1ccc(/C=C/[N+](=O)[O-])cc1,71µM*,-4%,-6%,-4%,2%[57 µM]
O=C(O)CC1OCC=C2CN3CCC45c6ccccc6NC4C1C2CC35 (stereo unspecified),-2%[59 µM],.,1%,-9%,24%
FC(F)OC(F)(F)C(F)Cl (stereo unspecified),9%[12.7 µM],.,.,.,.
CCOc1ccc(-c2nc3ccc(-c4nc5ccc(N6CCN(C)CC6)cc5[nH]4)cc3[nH]2)cc1,13µM*,.,.,.,.
O=C1CC=C2C3CC4N(CCC45c4cc(O)c(O)cc4N1C25)CC3=CCBr (stereo unspecified),.,.,.,3.5µM*,?
Cc1ccc(-n2c(C)cc(/C=C3/C(=O)NC(=O)N(Cc4ccco4)C3=O)c2C)cc1,?,?,35µM*,?,-14%
Cc1c(C)c2ccc(OCC(=O)N3CCC[C@@H]3C(=O)O)c(C)c2oc1=O,.,13%,-9%[57.1 µM],?,16%
Cc1ccc(-c2csc(NC(CO)c3nc4ccccc4n3CCOCCO)n2)cc1 (stereo unspecified),.,.,.,?,-4%
CCN1C(=O)/C(=C/c2ccc3c(c2)CCN3CCCCl)C(=O)NC1=S,?,?,40µM*,35µM*,?
N#Cc1c(/N=C/c2c(O)n(Cc3ccco3)c(=O)[nH]c2=O)sc2c1CCCC2,-16%[0.0925 µM],14µM*,?,79µM*,-23%
C=CCN1C(=O)/C(=C/c2ccc3c(c2)CCCN3CCC)C(=O)NC1=S,14µM*,-15%,45µM*,56µM*,?
Cc1ccc(-c2cn3c(=S)[nH]nc3s2)cc1,1µM*,5%,79µM*,0.71µM*,71µM*
COc1ccc(OCC(=O)N2CCN(CCc3ccccn3)CC2)cc1,-5%[59 µM],.,-21%,-1%,51%
Cn1c(O)c(C(=O)c2ccccc2)c(=O)n(C)c1=O,-7%[12.7 µM],-6%,6%,-18%,45%
CCN1C(=O)/C(=C\c2ccc([N+](=O)[O-])s2)C(=O)NC1=S,2.8µM*,.,10µM*,.,.
SMILES,G9a inh,L3MBTL1 inh,BAZ2B block,JMJD2A Tudor inh,HP1b binding inh
Cc1ccc(S(=O)(=O)NC(Cc2cnc[nH]2)C(=O)O)cc1 (stereo unspecified),?,4%,-25%,13µM*,12%
O=C(O)CC1OCC=C2CN3CCC45C6=CC(=O)C(=O)C([N+](=O)[O-])=C6NC4C1C2CC35 (stereo unspecified),.,25µM*,?,2.5µM*!,55%
O=C(CN1CCCCC1)NNC(=O)c1cccc(Br)c1,15%,.,2%,-16%,47%
CCCCCCCCCC(=O)O[C@H]1CC[C@H]2[C@@H]3CCC4=CC(=O)CC[C@@H]4[C@H]3CC[C@]12C,40%[59 µM],.,.,.,.
Cc1ccc(C2CC(=O)C(C=NCCN3CCN(C(=O)Cc4ccccc4)CC3)=C(O)C2)cc1 (stereo unspecified),?,4%,6%,2%[57.1 µM],17%
C=CCn1c(O)c(/C=N/N2CCCCC2c2cccnc2)c(=O)[nH]c1=S (stereo unspecified),20%[59 µM],-4%,8%,-4%,26%
O=C1NC(=O)C2(Cc3ccccc3N3CCOCC32)C(=O)N1c1ccccc1 (stereo unspecified),-4%,.,0%,-14%,13%
COc1ccc2[nH]cc(CCN)c2c1,9%[59 µM],-7%,?,50µM*,-31%
CNc1ccc2nc3ccccc3[n+](C)c2c1,-33%[2.33 µM],.,35µM*,-33%,?
CCC(C(N)=O)N1CCCC1=O (stereo unspecified),27%[59 µM],.,.,.,.
CC1=Nc2ccccc2/C1=C/c1c(O)[nH]c(=O)[nH]c1=O,79µM*,3%,?,-14%,8%
CN1CCN(C(=O)Cc2ccccc2)CC1,-1%,5%,-8%,-7%,65%
CCCCC(=O)N/N=C/c1c(O)n(CCc2ccccc2)c(=O)[nH]c1=O,7%[12.7 µM],-23%,?,79µM*,14%
Cc1cc2c(cc(C(=O)N3CCC(C(=O)NC4CCCC4)CC3)n2Cc2c(F)cccc2Cl)o1,-137%[59 µM],.,?,?,1%
Cc1c(O)c(=O)ccn1C,1.6µM*!,4%,45µM*,16µM*,46%
CCOc1ccc(C(=O)Nc2ccc3nc(SCCOc4ccccc4)sc3c2)cc1,2%[59 µM],.,?,-1%,35%
CCOP(=O)(OCC)C(NC(=O)c1ccc(Cl)cc1)=C(Cl)Cl,46%[0.501 µM],3%,-10%,-4%,19%
COC[C@H]1OC(=O)c2coc3c2[C@@]1(C)C1=C(C3=O)[C@@H]2CCC(=O)[C@@]2(C)C[C@H]1OC(C)=O,5µM*,.,.,-5%,25%
C=CCC1(C(C)CCC)C(=O)N=C(S)NC1=O (stereo unspecified),3%[59 µM],.,.,.,.
Cc1ccc(-n2c(O)c(/C=N/Nc3ccccc3)c(=O)[nH]c2=O)cc1C,7.9µM*,-16%,-24%,-24%,25%
CC(=O)Nc1ccccc1C(=O)OCc1cccc(F)c1,52%,22%,20%,18%,41%
O=c1cc(-c2ccc(O)c(O)c2)oc2c(C3O[C@H](CO)[C@@H](O)[C@H](O)[C@H]3O)c(O)cc(O)c12 (stereo partly specified),79µM*,10µM*,?,?,4%
